{
  "source": "the OligoGym collection",
  "data": [
    {"target": "UNC5D", "experiment": "pooled miR-30 sensor sort-seq; sequence = guide strand", "conditions": "shRNA", "values": [
      {"sequence": "TACATTTCTATAGAAATCCTAT", "sensor-assay potency score (higher = more potent)": -0.569},
      {"sequence": "TTTGTGATGACACAGTACCCAC", "sensor-assay potency score (higher = more potent)": -1.26},
      {"sequence": "TAGATCAACACGTGTCTCCTAG", "sensor-assay potency score (higher = more potent)": 1.06},
      {"sequence": "TACATTTGTTTATCAATCCTGA", "sensor-assay potency score (higher = more potent)": -0.0896},
      {"sequence": "TTAAAATGTATCAAACATCTAA", "sensor-assay potency score (higher = more potent)": 0.16},
      {"sequence": "TTAGTCTACCAGGACATCTTGT", "sensor-assay potency score (higher = more potent)": -0.288},
      {"sequence": "TAGATAACTAGATCAACACGTG", "sensor-assay potency score (higher = more potent)": -0.0609},
      {"sequence": "TTAGAAAAAACAACTTTCCGTA", "sensor-assay potency score (higher = more potent)": 0.101},
      {"sequence": "TTGACAATAATCTTGTCTCATC", "sensor-assay potency score (higher = more potent)": -0.801},
      {"sequence": "TTGTCCTACATCATAAGCCTTT", "sensor-assay potency score (higher = more potent)": -0.645}
    ]},
    {"target": "UPK1A", "experiment": "pooled miR-30 sensor sort-seq; sequence = guide strand", "conditions": "shRNA", "values": [
      {"sequence": "TACGTGAGGACCATGGACCGGC", "sensor-assay potency score (higher = more potent)": 0.148},
      {"sequence": "TAGCAGGCCCACCACAACTGGA", "sensor-assay potency score (higher = more potent)": -1.8},
      {"sequence": "TAGAAGGTCAGCATCTGCTTGG", "sensor-assay potency score (higher = more potent)": -0.08},
      {"sequence": "TAGGACGTGATGCAGGAGGCGC", "sensor-assay potency score (higher = more potent)": -1.09},
      {"sequence": "TAGCTGTCGATGGCGTGGCCGA", "sensor-assay potency score (higher = more potent)": -1.49},
      {"sequence": "TATGGTCTCAGCAAACAGGGAC", "sensor-assay potency score (higher = more potent)": -0.387},
      {"sequence": "TTGGTGAACAGGTAGTCCATGT", "sensor-assay potency score (higher = more potent)": -0.409},
      {"sequence": "TTGGACACCATGTAGTCACGGT", "sensor-assay potency score (higher = more potent)": 0.419},
      {"sequence": "TACTGGTCGGCTGTCACCCATA", "sensor-assay potency score (higher = more potent)": -1.44},
      {"sequence": "TCTTGCTCAATCATGACGCGGT", "sensor-assay potency score (higher = more potent)": 0.151},
      {"sequence": "ATGGCTATCAGCATGACCGGGA", "sensor-assay potency score (higher = more potent)": -0.114}
    ]},
    {"target": "UQCRQ", "experiment": "pooled miR-30 sensor sort-seq; sequence = guide strand", "conditions": "shRNA", "values": [
      {"sequence": "AACGGTGACAAGCTGTAGCTGA", "sensor-assay potency score (higher = more potent)": 0.0218},
      {"sequence": "ATAAAACACTACAAACTGCGGC", "sensor-assay potency score (higher = more potent)": 0.284},
      {"sequence": "TTCTTCCTCTTGGATCTCTCGA", "sensor-assay potency score (higher = more potent)": -0.853},
      {"sequence": "TCGAACGGTGACAAGCTGTAGC", "sensor-assay potency score (higher = more potent)": -0.337},
      {"sequence": "TGGATCTCTCGAACTCTTCAGT", "sensor-assay potency score (higher = more potent)": -0.739},
      {"sequence": "TATTGTGTCTTTGAGACACTAC", "sensor-assay potency score (higher = more potent)": -0.42},
      {"sequence": "TGTAGCTGATCACATGCCGCAT", "sensor-assay potency score (higher = more potent)": -0.74},
      {"sequence": "TCGAACTCTTCAGTCCCCCATG", "sensor-assay potency score (higher = more potent)": -1.13},
      {"sequence": "TCCTTTAGTGAAGACGTGCGGA", "sensor-assay potency score (higher = more potent)": -0.407},
      {"sequence": "TGCTCGAACGGTGACAAGCTGT", "sensor-assay potency score (higher = more potent)": -0.735},
      {"sequence": "TAAAACACTACAAACTGCGGCA", "sensor-assay potency score (higher = more potent)": 0.151}
    ]},
    {"target": "USO1", "experiment": "pooled miR-30 sensor sort-seq; sequence = guide strand", "conditions": "shRNA", "values": [
      {"sequence": "TATGATATAATCTCTATTGTTC", "sensor-assay potency score (higher = more potent)": -0.231},
      {"sequence": "TAGCATTAGATGTAGATTGGTC", "sensor-assay potency score (higher = more potent)": 0.084},
      {"sequence": "TATATTATATAGTATGTCCAAA", "sensor-assay potency score (higher = more potent)": -1.01},
      {"sequence": "TACACGAACAAGCTGTAGCATT", "sensor-assay potency score (higher = more potent)": -0.757},
      {"sequence": "TAAAATAATTTGTTGCACCTGA", "sensor-assay potency score (higher = more potent)": 0.172},
      {"sequence": "TACCAATACACGAACAAGCTGT", "sensor-assay potency score (higher = more potent)": 0.107},
      {"sequence": "TAGGATAGTACAAAGCTGCTGC", "sensor-assay potency score (higher = more potent)": 0.88},
      {"sequence": "TTTTAATGTAGAAACCTGCTGC", "sensor-assay potency score (higher = more potent)": 0.733}
    ]}
  ]
}
